Data reported in PubChem BioAssay AID686978 (National Center for Advancing Translational Sciences (NCATS), 2013).
The campaign covered roughly 420,000 compounds. About 64,000 (15%) were called active. Another 27% or so got no clear call; they are omitted. The call rests on the fitted dose curve; in most records, active means well fitted inhibition curve with a large enough effect; inconclusive means small, poorly fitted or top-dose-only effect; inactive means flat fitted curve, though single readings scatter. These entries were drawn from the full list. A call without a number means that no potency is given here.

Test: qHTS for Inhibitors of human tyrosyl-DNA phosphodiesterase 1 (TDP1): qHTS in cells in absence of CPT; further: nearly all actives have a fitted effect of over 55% in size
Conditions: DT40 Tdp1-/- hTDP1 cells, no CPT, ATP luminescence, 48 h; activity change, negative = growth inhibition: at 46.2 µM (top of the series)
Summary of the method: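 Cells were dispensed at 400 per well, compounds added by pin tool, plates incubated ≥48 hr at 37 °C, then CellTiter-Glo added for 30 min at room temperature before luminescence reading. Line: DT40 Tdp1-/- complemented with hTDP1; camptothecin omitted.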
Potency means the concentration at half of the fitted maximal effect.

| Compound | Potency |
| --- | --- |
| O=C1CCNCCN1[C@H](CO)Cc1ccccc1 | inactive |
| COc1ccc(CNc2ncncc2-c2ccccc2OC)c(OC)c1 | inactive |
| COCCCNC(=O)c1c(F)c(F)c(F)c(F)c1F | inactive |
| CCN(CCCNC(=O)c1cc(Nc2ccc(OC)cc2)nc2ccccc12)c1cccc(C)c1 | 20.6 µM (active) |
| Cc1ccc(CNC(=O)c2ccccc2CCc2ccccc2)cc1 | inactive |
| O=C(NNC(=O)c1cc(S(=O)(=O)N2CCCCC2)ccc1Cl)c1ccccc1O | 20.6 µM (active) |
| COC(=O)Cn1c(O)c(N=NC(=O)OC)c2ccccc21 | inactive |
| O=C(CSc1cn(CC(=O)N2CCOCC2)c2ccccc12)Nc1ccccc1 | inactive |
| CN(C)C(=O)c1cccc(-c2cnc3c(NC=O)cc(-c4ccc(F)cc4)cn23)c1 | 6.51 µM (active) |
| COCCn1c(C)cc(C(=O)COC(=O)/C=C/c2cccc(OC)c2)c1C | inactive |
| COc1ccc(S(=O)(=O)N(CC(=O)N/N=C/c2ccc(C(=O)O)cc2)Cc2ccccc2)cc1OC | inactive |
| Cc1oc2cc3oc(=O)ccc3cc2c1C | inactive |
| CCCCCCCN=C(C)c1ccccc1O | inactive |
| O=S1(=O)C=C(SCCN2CCCC2)c2ccccc21 | inactive |
| C/C(=N\Nc1nc(Nc2ccccc2)nc(N2CCOCC2)n1)c1cccs1 | 20.6 µM (active) |
| FC(F)(F)C1CCCN(c2nsc3ccccc23)C1 (configuration not stated) | 2.59 µM (active) |
| CCN(CC)CCNC(=O)Cn1ncc2c3ccccc3n(Cc3ccccc3C)c2c1=O | 25.9 µM (active) |
| COc1ccc(Cl)cc1N(CC(=O)N/N=C/c1ccc(OCC(N)=O)cc1)S(C)(=O)=O | inactive |
| O=C(CN1CCN(c2ccc(O)cc2)CC1)Nc1ccc(-c2ccccc2)cc1 | inactive |
| CCc1nc2cccnc2n1-c1ccc(C(=O)O)cc1 | inactive |
| CN1C(=O)CC(c2ccccc2)C1=O (configuration not stated) | inactive |
| C=CCNc1scc(-c2ccccc2)[n+]1CC=C | inactive |
| Cc1ccc2nc(COc3ccccc3NC(=O)Nc3ccc(F)c(Cl)c3)cc(=O)n2c1 | 14.6 µM (active) |

| Compound | Potency |
| --- | --- |
| Cc1ccc(Cn2c(C)c(C(=O)NCc3ccccc3C(F)(F)F)sc2=O)cc1 | inactive |
| CN1CCN(CCNC(=O)Nc2ccc([N+](=O)[O-])cc2)CC1 | inactive |
| O=C(CCS(=O)(=O)c1cccc2nsnc12)N1CCN(c2ccccc2F)CC1 | inactive |
| COc1ccc(C2(C#N)CCC(C(=O)O)CC2)cc1OC1CCCC1 (configuration not stated) | inactive |
| Clc1cccc(N=C2NN=C(c3ccc4c(c3)OCCO4)CS2)c1 | 10.3 µM (active) |
| O=C(O)C1CCN(c2ncnc3ccc(-c4ccccc4C(F)(F)F)cc23)CC1 | inactive |
| CCCc1nc2ccccc2c(=O)n1/N=C/c1ccc(O)c(O)c1 | 16.4 µM (active) |
| CC(C)CN1C(=O)CN(S(C)(=O)=O)CC1(C)C(=O)NCc1ccccc1 (configuration not stated) | inactive |
| CCOc1ccccc1NC(=O)C1CCN(S(=O)(=O)c2c(C)nn(C)c2C)CC1 | inactive |
| O=C(COC(=O)C1CCN(S(=O)(=O)c2ccc3c(c2)OCCO3)CC1)Nc1ccccc1OC(F)F | inactive |
| CCOc1ccccc1C(=O)Nc1ccc(S(=O)(=O)N2CCCCC2c2cccnc2)cc1 (configuration not stated) | 18.4 µM (active) |
| CC(CNC(=O)Cn1cnc2c(OCc3ccccc3)ncnc21)c1ccccc1 (configuration not stated) | inactive |
| O=C(CN1CCN(c2ccccn2)CC1)N1CCc2ccccc21 | inactive |
| CCCCNC(=O)N(O)C1N(/N=C/c2ccccc2O)C(=S)SC1(C)C (configuration not stated) | inactive |
| COc1ccc(CNc2nccs2)cc1 | inactive |
| CNC1(c2nnnn2-c2c(C)cccc2C)CCOC(C)(C)C1 (configuration not stated) | inactive |
| CCC1=C(C(=O)OC)C(c2cc(OC)ccc2OC)C(C#N)=C(N)O1 (configuration not stated) | inactive |
| COc1ccc(C2/C(=C(/O)c3ccccc3)C(=O)C(=O)N2C)c(OC)c1 (configuration not stated) | inactive |
| COc1ccc(CCc2nnc(CCC(=O)NCc3cnn(-c4ccccc4C)c3)o2)cc1 | inactive |
| CCC(=C/c1sc2ccc3ccccc3c2[n+]1C)/C=C1\Sc2ccc3ccccc3c2N1C | 0.092 µM (active) |
| CCC(C)(C)n1nnnc1C(c1cccs1)N1CCN(c2nc3ccccc3s2)CC1 (configuration not stated) | 15.8 µM (active) |
| CN(C)c1ncc2nc(-c3ccc(F)cc3)c(=O)n(Cc3ccc(F)cc3)c2n1 | inactive |
| CCOC(=O)C1(C)CCCN(C(=O)c2ccc(N(C)C)cc2)C1 (configuration not stated) | inactive |

| Compound | Potency |
| --- | --- |
| CCOC(=O)C1CCN(CC(=O)Nc2ccc(OC)c(S(=O)(=O)N3CCCCC3)c2)CC1 | inactive |
| CC(=O)Nc1ccccc1C(=O)C(=O)Nc1ccc(F)cc1 | inactive |
| CSCCC(NC(=O)COc1ccccc1)C(=O)N(C)CC(=O)Nc1ccc(C)cc1 (configuration not stated) | inactive |
| O=C(NCCc1ccc(Cl)cc1)c1cccc(N2CCCC2=O)c1 | inactive |
| Cn1nc(C(F)(F)F)c2cc(C(=O)N3CCOCC3)sc21 | inactive |
| COc1ccc(CCNC(=O)COC(=O)Cc2cccc(F)c2)cc1 | inactive |
| Cc1cccc(C(=O)NNC(=O)CSc2nnc(C(C)C)n2C)c1 | inactive |
| Cc1ccc(S(=O)(=O)N2CCN(C(=O)COC(=O)c3c(C)noc3C)CC2)c(C)c1 | inactive |
| Cn1c(=O)[nH]c(=O)c2c1nc(NCCCn1ccnc1)n2Cc1cccc(Br)c1 | inactive |
| O=C(c1cccc(Br)c1)N1CCN(C2=NS(=O)(=O)c3ccccc32)CC1 | inactive |
| CCOC(=O)N1CCN(S(=O)(=O)c2ccc(OC)cc2)CC1 | inactive |
| COc1ccc(CCNc2cc(C)nc3c(-c4ccc(Cl)cc4)c(C)nn23)cc1OC | 18.4 µM (active) |
| COc1ccccc1CNS(=O)(=O)c1ccc2c(c1)NC(=O)CS2 | inactive |
| O=C(/C=C/c1cccs1)NCc1cccnc1 | inactive |
| O=C(CCN1Cc2ccccc2OC(c2ccccc2)C1)N[C@@H]1CS(=O)(=O)C[C@H]1O (some centres not stated) | inactive |
| CC(=O)N1CCC2(CCCN(Cc3ccccc3)C2)CC1 | inactive |
| CC1CCCN(C(=O)Cn2c(=O)oc3ccccc32)C1 (configuration not stated) | inactive |
| Cn1c2c(c(=O)n(C)c1=O)C(c1ccc(O)cc1)Nc1ccccc1O2 (configuration not stated) | inactive |
| CN(C(=O)Nc1ccc(Cl)cc1)n1cnc2ccccc2c1=O | inactive |
| CCCNC(=O)C1(C)CCN(C(=O)c2ccc(F)cc2Cl)C1 (configuration not stated) | inactive |
| CC(C)[C@H](NC(=O)c1ccc(F)cc1)C(=O)OCC(=O)NC(=O)c1cccn1C | inactive |
| Cc1cccc(OCc2nnc(SCn3nnc4ccccc4c3=O)o2)c1 | inactive |
| CC1(C)CC(=O)C2=C(C1)NCN(CCCN1CCOCC1)C2 | inactive |

| Compound | Potency |
| --- | --- |
| O=C(NCc1cccnc1)c1nc(-c2cccs2)no1 | inactive |
| O=C(COC(=O)CCOc1ccccc1)Nc1cc(S(=O)(=O)N2CCCCC2)ccc1Cl | inactive |
| FC(F)(F)c1cc(C(F)(F)F)c2ccc(N3CCN(c4ccccc4)CC3)nc2n1 | inactive |
| CC(=O)c1c(C)n(S(=O)(=O)c2ccc(Cl)cc2)c2ccc(NS(=O)(=O)c3ccc(Cl)cc3)cc12 | 14.6 µM (active) |
| C/C(=N\NS(=O)(=O)c1ccc(Br)cc1)c1cccs1 | inactive |
| CCc1ccc(OCC(O)CN2CCN(CCO)CC2)cc1 (configuration not stated) | inactive |
| COc1ccc2oc(=O)c(C(=O)O)cc2c1 | inactive |
| CCN(Cc1ccncc1)C(=O)CCc1ccccc1 | inactive |
| c1ccc2c(c1)C(=NC1CCCCC1)NC2=NC1CCCCC1 | 14.6 µM (active) |
| CCOCC(=O)Nc1ncc(S(=O)(=O)c2ccc([N+](=O)[O-])cc2)s1 | inactive |
| CO/N=C(\C(=O)N[C@@H]1C(=O)N2C(C(=O)O)=C(COC(C)=O)CS[C@H]12)c1csc(N)n1 (stereo in doubt) | inactive |
| Cc1c(Cl)c([N+](=O)[O-])nn1CC(=O)NCC1CCCO1 (configuration not stated) | inactive |
| CC(C)(C)Nc1nc(-c2ccccn2)nc2ccccc12 | 4.11 µM (active) |
| COc1ccc(OCC(=O)Nc2ccc(NC(=O)c3ccco3)c(C)c2)cc1 | inactive |
| C/C=C(/C)C(=O)OC1Cc2c(ccc3ccc(=O)oc23)OC1(C)C (configuration not stated) | inactive |
| O=C(CSc1ccccn1)N1CCN(S(=O)(=O)c2ccc(Cl)cc2)CC1 | inactive |
| CCCC[C@H]1COCCS(=O)(=O)N1Cc1cccc(Cl)c1 | inactive |
| CC(C)(C)NCc1cc(Br)ccc1OC1CCCC1 | 16.4 µM (active) |
| Cc1cccc(-n2nc3c(c2NC(=O)c2ccc(Br)o2)CSC3)c1C | inactive |
| Cc1ccc(CNC(=O)Cn2cnc3c(NCc4ccccc4)ncnc32)o1 | 8.2 µM (active) |
| O=C1c2ccccc2C(=O)C1c1ccccc1 | inactive |
| CCn1c(CSc2nc(C)cc(C)n2)nnc1SCC(N)=O | inactive |
| CC1CC(C)CN(CCC(=O)Nc2ccc3c(c2)CCC3)C1 (configuration not stated) | inactive |

| Compound | Potency |
| --- | --- |
| Cc1ccc(S(=O)(=O)NCC(=O)NNC(=O)c2ccc(Br)cc2)cc1C | inactive |
| COc1ccc(Cc2nc3ccc(C(=O)NCc4ccccc4Cl)cc3o2)cc1 | 16.4 µM (active) |
| CCC1OC(C2CC2)CC2=C1C(=O)OC(C)(C)O2 (configuration not stated) | inactive |
| O=C(CNS(=O)(=O)c1ccccc1)N1CCN(C(=O)c2ccco2)CC1 | inactive |
| O=C(O)CSCc1nc2ccccc2s1 | inactive |
| CCOC(=O)c1c(NC(=O)CCl)sc(C(=O)N(CC)CC)c1C | 13 µM (active) |
| CCNC(=O)c1c(O)c2cccc3c2n(c1=O)CC3 | 23.1 µM (active) |
| Cc1cnc(C(=O)OCC(=O)Nc2ccc(Cl)cc2Cl)cn1 | inactive |
| COc1ccc(-n2c(C)nc3c(cnn3-c3ccccc3)c2=O)cc1 | 16.4 µM (active) |
| COc1ccc(OC)c(S(=O)(=O)NCCC(C)C)c1 | inactive |
| O=C(CN1CCN(c2ccccc2)CC1)Nc1ccc(F)cc1 | inactive |
| Fc1ccc(-c2nnc(CSc3nnc(-c4ccc5c(c4)OCO5)o3)o2)cc1 | inactive |
| Fc1ccccc1CCNc1nnnn1-c1ccccc1 | inactive |
| CC1O[C@H](OC2C(COC3OC(CO)C(O)[C@H](O)C3O)OC(OC3CC[C@]4(C)C(CC[C@@]5(C)[C@@H]4C=C[C@]46OC[C@@]7(CCC(C)(C)C[C@H]74)C(O)C[C@@]56C)C3(C)C)C(O)C2O)C(O)C(O)C1O (some centres not stated) | inactive |
| CCOC(=O)CNc1nc(Cl)nc(Nc2ccc(OC)cc2OC)n1 | inactive |
| Cc1ccc(NC(=O)Nc2cccnc2)cc1 | inactive |
| Cc1nc2nc(SCC(=O)NCc3ccco3)nn2c(C)c1Cc1ccccc1 | inactive |
| COc1ccc(CCNC(=O)CN(c2ccccc2)S(C)(=O)=O)cc1OC | inactive |
| O=C(OCc1cn([C@H]2C[C@H](c3ccccc3)N(C(=O)c3cccs3)C[C@@H]2O)nn1)c1ccccc1 | 18.4 µM (active) |
| O[C@H]1C[C@H](c2ccc(Cl)cc2)N(Cc2cccs2)C[C@@H]1n1cc(C2CC2)nn1 | 14.6 µM (active) |
